Experimental data reported in article PMC7862700, “An all-to-all approach to the identification of sequence-specific readers for epigenetic DNA modifications on cytosine”.

Tests used:
Test in all cases: DAPPL (digital affinity profiling via proximity ligation, sequencing); 10 mM Tris-HCl pH 7.5, 50 mM NaCl, 1 mM DTT, 4% glycerol, room temperature, 30 min; GST-TFs on glutathione beads, 16-mer random dsDNA library, 0.1% formaldehyde crosslink after washing; high values mean tight binding
Conditions in all cases: protein: recombinant; tags: N-terminal GST; dsDNA, one strand shown
FLI1 = molecular target: T1, FLI1 (Homo sapiens, UniProt Q01543 1-452)
T1 sequence: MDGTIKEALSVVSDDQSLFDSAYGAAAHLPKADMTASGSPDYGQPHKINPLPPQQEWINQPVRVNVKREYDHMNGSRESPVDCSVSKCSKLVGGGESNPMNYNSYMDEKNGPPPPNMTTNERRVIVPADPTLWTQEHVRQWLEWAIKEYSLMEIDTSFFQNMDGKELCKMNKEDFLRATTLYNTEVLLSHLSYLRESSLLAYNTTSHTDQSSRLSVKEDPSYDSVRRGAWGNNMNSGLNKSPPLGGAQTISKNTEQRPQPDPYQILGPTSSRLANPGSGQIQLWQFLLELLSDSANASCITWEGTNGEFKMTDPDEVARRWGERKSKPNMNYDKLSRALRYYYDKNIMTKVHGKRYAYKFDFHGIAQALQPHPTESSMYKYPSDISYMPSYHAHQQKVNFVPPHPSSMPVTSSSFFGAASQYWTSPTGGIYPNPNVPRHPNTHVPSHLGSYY
In short: (§1)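 Binding signal is each hexamer's read frequency for a factor divided by its frequency in the tag-only sample. The factors were GST-fused human transcription factors from yeast, captured on glutathione beads, DNA-barcoded and pooled with that sample. Pools were incubated with 200 nmole of a random double-stranded 16-mer DNA library in Tris/NaCl/DTT/glycerol buffer at room temperature for 30 min, then washed, crosslinked with 0.1% formaldehyde, proximity-ligated with BsaI/T4 ligase (1 h, 37 °C), PCR-amplified and sequenced on an Illumina NextSeq500.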

ELK1 = molecular target: T2, ELK1 (Homo sapiens, UniProt P19419 1-428)
T2 sequence: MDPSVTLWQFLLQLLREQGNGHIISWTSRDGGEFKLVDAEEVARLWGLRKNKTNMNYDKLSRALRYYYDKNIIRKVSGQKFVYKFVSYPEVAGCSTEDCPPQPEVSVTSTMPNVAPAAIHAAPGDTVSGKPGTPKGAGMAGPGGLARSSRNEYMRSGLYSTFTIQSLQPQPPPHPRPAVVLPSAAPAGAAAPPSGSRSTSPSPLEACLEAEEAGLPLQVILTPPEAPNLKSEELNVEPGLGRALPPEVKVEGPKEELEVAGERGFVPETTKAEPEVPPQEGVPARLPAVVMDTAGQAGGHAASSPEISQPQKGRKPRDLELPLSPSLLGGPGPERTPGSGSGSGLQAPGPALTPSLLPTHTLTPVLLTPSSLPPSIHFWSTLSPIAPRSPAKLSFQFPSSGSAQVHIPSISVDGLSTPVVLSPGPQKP
In short: as §1

GABPA = molecular target: T3, GABPA (Homo sapiens, UniProt Q06546 1-454)
T3 sequence: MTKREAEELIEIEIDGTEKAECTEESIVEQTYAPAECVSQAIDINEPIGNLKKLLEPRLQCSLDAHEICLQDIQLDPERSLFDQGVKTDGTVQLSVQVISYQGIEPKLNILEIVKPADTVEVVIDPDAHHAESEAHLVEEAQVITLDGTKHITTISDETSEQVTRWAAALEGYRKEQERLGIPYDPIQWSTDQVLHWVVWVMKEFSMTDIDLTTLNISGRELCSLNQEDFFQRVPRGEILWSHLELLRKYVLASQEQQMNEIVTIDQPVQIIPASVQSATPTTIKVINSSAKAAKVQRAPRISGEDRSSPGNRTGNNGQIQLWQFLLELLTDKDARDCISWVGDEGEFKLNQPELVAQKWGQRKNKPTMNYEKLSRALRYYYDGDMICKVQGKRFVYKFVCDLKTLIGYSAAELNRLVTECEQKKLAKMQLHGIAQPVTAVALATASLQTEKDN
In short: as §1

ERG = molecular target: T4, ERG (Homo sapiens, UniProt P11308 1-479)
T4 sequence: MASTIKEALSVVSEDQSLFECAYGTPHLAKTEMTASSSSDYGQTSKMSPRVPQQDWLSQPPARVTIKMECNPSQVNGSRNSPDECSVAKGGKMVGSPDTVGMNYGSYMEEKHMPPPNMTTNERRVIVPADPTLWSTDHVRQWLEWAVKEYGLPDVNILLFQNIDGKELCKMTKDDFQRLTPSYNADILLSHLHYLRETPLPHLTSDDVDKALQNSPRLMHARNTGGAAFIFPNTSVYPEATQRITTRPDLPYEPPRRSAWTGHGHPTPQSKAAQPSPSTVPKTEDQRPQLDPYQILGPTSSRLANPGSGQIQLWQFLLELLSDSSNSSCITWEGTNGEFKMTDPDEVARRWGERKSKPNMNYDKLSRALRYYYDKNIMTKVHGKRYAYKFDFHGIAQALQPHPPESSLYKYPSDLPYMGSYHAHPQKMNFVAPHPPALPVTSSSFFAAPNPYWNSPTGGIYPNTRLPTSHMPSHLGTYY
In short: as §1

ELF1 = ELF1 (Homo sapiens, UniProt P32519 1-619)
In short: as §1

EHF = molecular target: T5, EHF (Homo sapiens, UniProt Q9NZC4 1-300)
T5 sequence: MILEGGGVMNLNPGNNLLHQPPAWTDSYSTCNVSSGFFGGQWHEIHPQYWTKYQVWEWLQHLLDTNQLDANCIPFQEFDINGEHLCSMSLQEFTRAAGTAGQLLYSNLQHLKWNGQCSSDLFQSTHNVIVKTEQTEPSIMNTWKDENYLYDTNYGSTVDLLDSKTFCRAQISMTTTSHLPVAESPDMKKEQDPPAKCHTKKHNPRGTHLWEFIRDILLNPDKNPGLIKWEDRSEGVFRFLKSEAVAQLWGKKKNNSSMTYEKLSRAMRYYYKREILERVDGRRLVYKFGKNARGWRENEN
In short: as §1

SPI1 = SPI1 (Homo sapiens, UniProt P17947 1-270)
In short: as §1

SPIB = SPIB (Homo sapiens, UniProt Q01892 1-262)
In short: as §1

FEV = molecular target: T6, FEV (Homo sapiens, UniProt Q99581 1-238)
T6 sequence: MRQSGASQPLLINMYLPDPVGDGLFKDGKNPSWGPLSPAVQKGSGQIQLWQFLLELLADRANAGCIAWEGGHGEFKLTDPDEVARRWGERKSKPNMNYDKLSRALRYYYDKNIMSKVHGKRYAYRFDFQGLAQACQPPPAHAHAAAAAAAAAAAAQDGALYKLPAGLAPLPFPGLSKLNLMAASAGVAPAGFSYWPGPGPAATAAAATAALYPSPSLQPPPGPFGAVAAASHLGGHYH
In short: as §1

ETV5 = ETV5 (Homo sapiens, UniProt P41161 1-510)
In short: as §1

Sequence of SPIB (Q01892 whole entry): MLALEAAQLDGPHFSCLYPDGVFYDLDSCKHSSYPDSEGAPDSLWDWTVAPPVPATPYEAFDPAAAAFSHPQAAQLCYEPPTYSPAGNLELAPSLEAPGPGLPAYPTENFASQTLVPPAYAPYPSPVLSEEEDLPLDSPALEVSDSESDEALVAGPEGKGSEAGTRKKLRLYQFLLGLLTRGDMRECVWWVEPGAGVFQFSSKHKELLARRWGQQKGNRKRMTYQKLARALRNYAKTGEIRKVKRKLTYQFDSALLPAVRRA
Sequence of ELF1 (P32519 whole entry): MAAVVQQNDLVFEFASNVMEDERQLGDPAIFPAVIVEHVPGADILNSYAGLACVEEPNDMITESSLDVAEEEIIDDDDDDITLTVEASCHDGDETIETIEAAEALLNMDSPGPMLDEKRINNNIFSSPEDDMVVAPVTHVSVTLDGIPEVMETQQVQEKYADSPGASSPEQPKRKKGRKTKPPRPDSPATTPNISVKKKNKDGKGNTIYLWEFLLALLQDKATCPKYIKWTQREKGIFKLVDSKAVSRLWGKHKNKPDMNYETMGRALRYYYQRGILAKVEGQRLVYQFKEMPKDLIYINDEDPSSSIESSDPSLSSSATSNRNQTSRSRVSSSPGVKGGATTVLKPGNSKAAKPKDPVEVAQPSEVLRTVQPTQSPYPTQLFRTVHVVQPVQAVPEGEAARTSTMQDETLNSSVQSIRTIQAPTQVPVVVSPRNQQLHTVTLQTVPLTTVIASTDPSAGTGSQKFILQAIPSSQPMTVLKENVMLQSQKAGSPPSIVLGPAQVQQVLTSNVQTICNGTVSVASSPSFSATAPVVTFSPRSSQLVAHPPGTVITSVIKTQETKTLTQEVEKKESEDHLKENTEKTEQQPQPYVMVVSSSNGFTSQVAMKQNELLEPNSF
Sequence of ETV5 (P41161 whole entry): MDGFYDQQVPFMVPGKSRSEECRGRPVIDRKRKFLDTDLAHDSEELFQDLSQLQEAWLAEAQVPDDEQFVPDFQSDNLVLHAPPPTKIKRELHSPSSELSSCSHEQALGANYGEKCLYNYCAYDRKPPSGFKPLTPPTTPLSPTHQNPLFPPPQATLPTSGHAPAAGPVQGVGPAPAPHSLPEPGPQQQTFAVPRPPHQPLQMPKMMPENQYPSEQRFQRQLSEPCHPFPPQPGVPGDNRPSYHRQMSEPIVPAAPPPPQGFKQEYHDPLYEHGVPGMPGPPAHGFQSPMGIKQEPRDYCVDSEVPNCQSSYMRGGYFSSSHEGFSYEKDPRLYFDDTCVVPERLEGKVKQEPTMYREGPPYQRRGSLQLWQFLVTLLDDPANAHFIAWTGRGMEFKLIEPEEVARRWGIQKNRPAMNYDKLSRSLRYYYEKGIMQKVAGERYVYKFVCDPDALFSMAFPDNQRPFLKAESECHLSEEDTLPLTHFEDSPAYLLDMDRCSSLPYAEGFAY

Which results are given for CCAACC?
binding signal (FLI1): 1.12 fold enrichment (6-mer frequency, TF over GST control); binding signal (ELK1): 1.1 fold enrichment (6-mer frequency, TF over GST control); binding signal (GABPA): 1.01 fold enrichment (6-mer frequency, TF over GST control); binding signal (ERG): 1.09 fold enrichment (6-mer frequency, TF over GST control); binding signal (ELF1): 1.16 fold enrichment (6-mer frequency, TF over GST control); binding signal (EHF): 1.04 fold enrichment (6-mer frequency, TF over GST control); binding signal (SPI1): 1.11 fold enrichment (6-mer frequency, TF over GST control); binding signal (SPIB): 1.06 fold enrichment (6-mer frequency, TF over GST control); binding signal (FEV): 1.1 fold enrichment (6-mer frequency, TF over GST control); binding signal (ETV5): 1.01 fold enrichment (6-mer frequency, TF over GST control)
